In PubChem BioAssay (EPA / NIEHS):
Records with an inconclusive call do not appear. Calls of active or inactive are those of the source. The calls were made as follows: active = hit-call score of the fitted dose curve at least 0.9, where 1 is the maximum; inconclusive = response in the unintended direction; inactive = score below 0.9.

The compounds below were run against Estrogen receptor (Homo sapiens) (UniProt P03372) (assay: OT_ER_ERaERa_1440: Odyssey Thera (OT) 24-hour HEK293T Protein-Complementation Assay for Estrogen Receptor-alpha/-alpha Homodimer (AID 2283349);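 also: hits raise fluorescence above DMSO for agonists and antagonists alike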).
Chain of Estrogen receptor (Homo sapiens) (P03372 whole entry, looked up, the tested form may be a part): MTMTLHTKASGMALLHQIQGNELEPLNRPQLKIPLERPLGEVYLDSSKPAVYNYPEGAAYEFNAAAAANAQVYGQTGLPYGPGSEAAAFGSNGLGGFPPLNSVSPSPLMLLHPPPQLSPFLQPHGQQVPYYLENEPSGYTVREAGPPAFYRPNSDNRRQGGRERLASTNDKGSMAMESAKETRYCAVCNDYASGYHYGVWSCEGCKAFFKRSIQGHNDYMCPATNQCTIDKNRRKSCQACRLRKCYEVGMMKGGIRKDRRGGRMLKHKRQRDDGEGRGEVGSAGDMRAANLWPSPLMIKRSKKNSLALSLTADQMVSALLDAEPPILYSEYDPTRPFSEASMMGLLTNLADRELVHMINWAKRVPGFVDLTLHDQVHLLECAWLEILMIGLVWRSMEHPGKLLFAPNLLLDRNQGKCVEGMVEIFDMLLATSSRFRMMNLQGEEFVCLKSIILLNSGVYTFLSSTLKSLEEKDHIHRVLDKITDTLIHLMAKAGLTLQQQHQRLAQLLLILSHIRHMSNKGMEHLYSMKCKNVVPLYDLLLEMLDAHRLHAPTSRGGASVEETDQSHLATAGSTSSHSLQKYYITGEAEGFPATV
How it was run: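 Readout is the rise in mean fluorescence from reporter fragment complementation when ERα LBD (aa 310-547) units dimerize in HEK293T cells. Measured 24 h after dosing and analysed as increase over DMSO control.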
CCN=C1C=CC(=C(c2ccc(N(CC)CC)cc2)c2ccc(N(CC)CC)cc2)c2ccccc21 was tested, and the outcome was “inactive”.
For CCCCCCCCCc1ccc(OCCO)cc1, the AC50 was 19.7 µM (active).
For CCCCCCCCCCCCCC[P+](CCCC)(CCCC)CCCC, the outcome was “inactive”.
For CCCCCCCC/C=C\CCCCCCCC(=O)N(C)CC(=O)O, the outcome was “inactive”.
For CC(C)Nc1ccc(NC(C)C)c2c1C(=O)c1ccccc1C2=O, the outcome was “inactive”.
CCCCCCCCn1sc(Cl)c(Cl)c1=O was tested, and the outcome was “inactive”.
CCN=c1cc2oc3cc(NCC)c(C)cc3c(-c3ccccc3C(=O)OCC)c-2cc1C was tested, and the AC50 was 62.3 µM (active).

What follows are compounds tested against Estrogen receptor (Homo sapiens) (UniProt P03372) (assay: OT_ER_ERaERa_0480: Odyssey Thera (OT) 8-hour HEK293T Protein-Complementation Assay for Estrogen Receptor-alpha/-alpha Homodimer (AID 2283351);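 also: rise in fluorescence from reassembled reporter fragments on ERα LBD homodimer in nucleus or whole cell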).
How it was run: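 Binding reporter in which dimerisation of ERα LBD (aa 310-547) fusions reconstitutes a fluorescent reporter in HEK293T cells. Compounds incubated 8 h; mean fluorescence intensity increase versus DMSO scored.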
CCN=C1C=CC(=C(c2ccc(N(CC)CC)cc2)c2ccc(N(CC)CC)cc2)c2ccccc21 was tested, and the outcome was “inactive”.
In the case of CCCCCCCCCc1ccc(OCCO)cc1, the outcome is reported as “inactive”.
For CCCCCCCCCCCCCC[P+](CCCC)(CCCC)CCCC, the outcome was “inactive”.
In the case of CC(C)Nc1ccc(NC(C)C)c2c1C(=O)c1ccccc1C2=O, the outcome is reported as “inactive”.
For CCCCCCCCn1sc(Cl)c(Cl)c1=O, the outcome was “inactive”.
For CCN=c1cc2oc3cc(NCC)c(C)cc3c(-c3ccccc3C(=O)OCC)c-2cc1C, the AC50 was 12.2 µM (active).

Each compound was assayed against T1, Estrogen receptor (Homo sapiens) + Estrogen receptor beta (Homo sapiens) (UniProt P03372+Q92731) (assay: OT_ER_ERaERb_0480: Odyssey Thera (OT) 8-hour HEK293T Protein-Complementation Assay for Estrogen Receptor-alpha/-beta Heterodimer (AID 2283352)).
T1 sequence (P03372 whole entry, looked up, the tested form may be a part): as above
T1 sequence (Q92731 whole entry, looked up, the tested form may be a part): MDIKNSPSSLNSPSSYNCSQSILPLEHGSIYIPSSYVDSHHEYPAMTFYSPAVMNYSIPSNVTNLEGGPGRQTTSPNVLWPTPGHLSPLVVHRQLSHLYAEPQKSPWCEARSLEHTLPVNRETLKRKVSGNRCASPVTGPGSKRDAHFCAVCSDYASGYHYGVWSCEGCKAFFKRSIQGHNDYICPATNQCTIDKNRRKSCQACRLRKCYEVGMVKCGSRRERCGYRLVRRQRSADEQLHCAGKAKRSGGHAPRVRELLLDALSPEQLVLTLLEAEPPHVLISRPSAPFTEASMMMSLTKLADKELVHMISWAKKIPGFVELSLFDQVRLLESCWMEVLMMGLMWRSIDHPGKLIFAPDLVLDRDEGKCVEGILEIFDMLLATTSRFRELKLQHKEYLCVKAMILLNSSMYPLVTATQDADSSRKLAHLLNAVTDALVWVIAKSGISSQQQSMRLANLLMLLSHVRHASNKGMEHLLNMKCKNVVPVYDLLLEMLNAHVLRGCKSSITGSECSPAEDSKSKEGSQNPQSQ
How it was run: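 Fluorescence intensity readout from a protein-fragment complementation reporter in HEK293T; ER-alpha/ER-beta LBD heterodimer. Dosing 8 h. Gain-of-signal fit relative to DMSO negative control; laser scanning cytometry of whole-well cell population.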
CCN=C1C=CC(=C(c2ccc(N(CC)CC)cc2)c2ccc(N(CC)CC)cc2)c2ccccc21 was tested, and the outcome was “inactive”.
For CCCCCCCCCc1ccc(OCCO)cc1, the AC50 was 4.81 µM (active).
For CCCCCCCC/C=C\CCCCCCCC(=O)N(C)CC(=O)O, the outcome was “inactive”.
For CCN=c1cc2oc3cc(NCC)c(C)cc3c(-c3ccccc3C(=O)OCC)c-2cc1C, the AC50 was 71.3 µM (active).

What follows are compounds tested against Androgen Receptor/SRC-1 Co-activator, AR (gene 367) (UniProt P10275) (assay: OT_AR_ARSRC1_0960: Odyssey Thera (OT) 16-hour HEK293T Protein-Complementation Assay for Androgen Receptor/SRC-1 Co-activator (AID 2283353);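 also: actives raise the signal above DMSO so potency reflects increased AR and SRC-1 complex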).
Chain of Androgen Receptor/SRC-1 Co-activator, AR (gene 367) (P10275 whole entry, looked up, the tested form may be a part): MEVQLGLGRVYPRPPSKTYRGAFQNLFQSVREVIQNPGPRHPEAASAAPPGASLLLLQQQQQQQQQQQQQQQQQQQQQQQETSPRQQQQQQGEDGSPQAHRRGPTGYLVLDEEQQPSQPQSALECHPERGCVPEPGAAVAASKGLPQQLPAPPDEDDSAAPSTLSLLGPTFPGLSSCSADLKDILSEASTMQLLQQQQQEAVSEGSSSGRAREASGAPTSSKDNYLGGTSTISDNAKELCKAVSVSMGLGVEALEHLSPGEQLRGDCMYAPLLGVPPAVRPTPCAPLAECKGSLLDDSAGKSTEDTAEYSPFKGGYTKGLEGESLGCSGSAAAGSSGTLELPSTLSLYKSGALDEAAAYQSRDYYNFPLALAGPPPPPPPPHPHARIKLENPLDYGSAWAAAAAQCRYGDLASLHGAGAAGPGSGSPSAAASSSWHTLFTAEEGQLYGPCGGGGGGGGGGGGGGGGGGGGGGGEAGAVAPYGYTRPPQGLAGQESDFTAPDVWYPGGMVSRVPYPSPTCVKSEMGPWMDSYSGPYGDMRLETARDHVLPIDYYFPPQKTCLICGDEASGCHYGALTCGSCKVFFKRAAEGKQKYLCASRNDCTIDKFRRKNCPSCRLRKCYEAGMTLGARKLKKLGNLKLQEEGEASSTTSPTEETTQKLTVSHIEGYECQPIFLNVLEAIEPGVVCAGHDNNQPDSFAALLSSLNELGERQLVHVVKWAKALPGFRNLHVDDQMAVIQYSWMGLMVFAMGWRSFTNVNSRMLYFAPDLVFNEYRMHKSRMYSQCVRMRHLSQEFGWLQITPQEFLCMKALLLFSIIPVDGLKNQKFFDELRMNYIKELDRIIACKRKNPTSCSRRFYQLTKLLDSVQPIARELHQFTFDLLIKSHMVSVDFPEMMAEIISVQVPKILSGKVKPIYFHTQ
How it was run: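 Interaction of AR with SRC-1 was followed by YFP fragment complementation in HEK293T cells after 16 h of dosing. Gain of nuclear-over-cytoplasmic 488 nm fluorescence against DMSO controls defined activity.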
In the case of CCN=C1C=CC(=C(c2ccc(N(CC)CC)cc2)c2ccc(N(CC)CC)cc2)c2ccccc21, the AC50 is reported as 0.451 µM (active).
For CCCCCCCCCc1ccc(OCCO)cc1, the AC50 was 20 µM (active).
In the case of CCCCCCCCCCCCCC[P+](CCCC)(CCCC)CCCC, the AC50 is reported as 3.59 µM (active).
With CCN=c1cc2oc3cc(NCC)c(C)cc3c(-c3ccccc3C(=O)OCC)c-2cc1C the AC50 was 0.55 µM (active).

The compounds below were run against Androgen Receptor/SRC-1 Co-activator, AR (gene 367) (UniProt P10275) (assay: OT_AR_ARSRC1_0480: Odyssey Thera (OT) 8-hour HEK293T Protein-Complementation Assay for Androgen Receptor/SRC-1 Co-activator (AID 2283354);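 also: hits raise the complementation signal above DMSO so AC50 marks enhancers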).
How it was run: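 HEK293T cells stably expressing AR and SRC-1 fused to split Venus YFP fragments via (Gly4Ser)2 linkers were read 8 h after compound dosing. Complementation was imaged at 488 and 635nm, and nuclear/cytoplasmic fluorescence ratio (488nm) was taken over ≥400 cells; gain-of-signal versus DMSO.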
With CCN=C1C=CC(=C(c2ccc(N(CC)CC)cc2)c2ccc(N(CC)CC)cc2)c2ccccc21 the AC50 was 1.04 µM (active).
CCCCCCCCCc1ccc(OCCO)cc1 was tested, and the AC50 was 25.4 µM (active).
For CCCCCCCCCCCCCC[P+](CCCC)(CCCC)CCCC, the AC50 was 12.3 µM (active).
In the case of CCN=c1cc2oc3cc(NCC)c(C)cc3c(-c3ccccc3C(=O)OCC)c-2cc1C, the AC50 is reported as 12.5 µM (active).

These compounds were tested against T1, Estrogen receptor (Homo sapiens) + Estrogen receptor beta (Homo sapiens) (assay: OT_ER_ERaERb_1440: Odyssey Thera (OT) 24-hour HEK293T Protein-Complementation Assay for Estrogen Receptor-alpha/-beta Homodimer (AID 2283356);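 also: heteromer of ER alpha and ER beta binding domains; hits raise reporter fluorescence and both agonists and antagonists give an increase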).
How it was run: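 Readout: mean fluorescence intensity in nucleus (agonists) or nucleus plus cytoplasm (antagonists), read by laser scanning cytometer after 24 h compound exposure of HEK293T cells carrying ERα/ERβ LBD fragment-complementation constructs; DMSO baseline.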
For CCN=C1C=CC(=C(c2ccc(N(CC)CC)cc2)c2ccc(N(CC)CC)cc2)c2ccccc21, the outcome was “inactive”.
For CCCCCCCCCc1ccc(OCCO)cc1, the AC50 was 4.94 µM (active).
With CCCCCCCCCCCCCC[P+](CCCC)(CCCC)CCCC the outcome was “inactive”.
CCCCCCCC/C=C\CCCCCCCC(=O)N(C)CC(=O)O was tested, and the outcome was “inactive”.
CC(C)Nc1ccc(NC(C)C)c2c1C(=O)c1ccccc1C2=O was tested, and the outcome was “inactive”.
For CCN=c1cc2oc3cc(NCC)c(C)cc3c(-c3ccccc3C(=O)OCC)c-2cc1C, the outcome was “inactive”.

These compounds were tested against Estrogen receptor beta (Homo sapiens) (UniProt Q92731) (assay: OT_ER_ERbERb_0480: Odyssey Thera (OT) 8-hour HEK293T Protein-Complementation Assay for Estrogen Receptor-beta/-beta Homodimer (AID 2283357);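 also: active means signal gain over DMSO baseline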).
Chain of Estrogen receptor beta (Homo sapiens) (Q92731 whole entry, looked up, the tested form may be a part): as the sequence (Q92731 whole entry, looked up, the tested form may be a part) above
How it was run: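 Readout: increase in mean fluorescence intensity (nucleus for agonists; nucleus plus cytoplasm for antagonists) relative to DMSO, from a reporter-fragment complementation of human ER-beta LBD homodimer in HEK293T cells dosed 8 hours.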
CCN=C1C=CC(=C(c2ccc(N(CC)CC)cc2)c2ccc(N(CC)CC)cc2)c2ccccc21 was tested, and the outcome was “inactive”.
In the case of CCCCCCCCCc1ccc(OCCO)cc1, the AC50 is reported as 4.92 µM (active).
For CCCCCCCCCCCCCC[P+](CCCC)(CCCC)CCCC, the outcome was “inactive”.
In the case of CCCCCCCC/C=C\CCCCCCCC(=O)N(C)CC(=O)O, the outcome is reported as “inactive”.
With CC(C)Nc1ccc(NC(C)C)c2c1C(=O)c1ccccc1C2=O the outcome was “inactive”.
For CCCCCCCCn1sc(Cl)c(Cl)c1=O, the outcome was “inactive”.
For CCN=c1cc2oc3cc(NCC)c(C)cc3c(-c3ccccc3C(=O)OCC)c-2cc1C, the AC50 was 55.1 µM (active).
